Compound activity from PubChem BioAssay.
Shown are actives, neighbours in structure and some others; about 4.8% of the full set was active somewhere.
SMARCA2 activ – SMARCA2 function activation, primary screen | MG213 cells, MMTV-luciferase reporter, dexamethasone, overnight | activation, % at 9.1 µM | actives 1% (n = 370,000) | AID 652017; in the data active means activation above about 7.8%;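 further: 0% = vehicle wells and 100% = reference activator wells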
ssDAF12 agonist – activators of S. stercoralis DAF-12 nuclear receptor | HEK293 ssDAF-12/GRIP1 lit1-tk-luc reporter, luminescence; % of 3 µM dafachronic acid response | activation, % at 6.8 µM | actives 1% (n = 370,000);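 active means activation above the mean over all tested compounds plus 3 SD, cut at about 0.9% in these data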;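 further: 0% = DMSO-only wells and 100% = 3 µM delta7-dafachronic acid wells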
hcDAF-12 act – activators of H. contortus DAF-12 nuclear receptor; actives 1.4% (n = 370,000); HEK293 hcDAF-12 lit1-tk-luc reporter, luminescence; 0% DMSO, 100% Δ7-dafachronic acid; AID 652067; activation, % at 6.8 µM;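 active means activation above the mean of all tested compounds plus 3 SD, cut at about 5.5% in these data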;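 further: 100% = response to 3 µM Δ7-dafachronic acid high control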
DAX1 inh-1 – blocks DAX1 repression of SF-1 activated StAR promoter. HEK293T StAR-luciferase reporter, SF-1/DAX-1 repression relief. inhibition, % at 6.8 µM. actives 1.1% (n = 370,000). AID 652010;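 active means inhibition above the mean over all tested compounds plus 3 SD, cut at about 3.6% in these data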;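 further: 0% = DAX-1 cells with DMSO and 100% = cells lacking DAX-1 with DMSO; higher inhibition means more luminescence from relief of DAX-1 repression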
hgDAF12 agonist – hgDAF-12 agonism, primary luciferase screen; HEK293 GAL4-hgDAF12 UAS-luciferase reporter, agonist luminescence; normalized to butyrate control; activation, % at 6.8 µM; actives 1.8% (n = 370,000);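 active means activation above a cutoff set at the mean of all screened compounds plus 3 SD, cut at about 10% in these data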;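 further: 0% = DMSO wells and 100% = sodium butyrate wells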
DAX1 inh-2 – NR0B1 (DAX1) inhibition; P51843; HEK293 Gal4-DAX1 luciferase reporter, luminescence; inhibition, % at 6.75 µM; actives 0.99% (n = 340,000); AID 504766;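 active means inhibition above the mean over all tested compounds plus 3 SD, cut at about 4.2% in these data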;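 further: 0% = DAX1-transfected cells with DMSO and 100% = empty-vector control cells with DMSO; inhibition shows as a rise in luminescence from relieved DAX1 repression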
Target sequence (P51843 207-470 limits assumed): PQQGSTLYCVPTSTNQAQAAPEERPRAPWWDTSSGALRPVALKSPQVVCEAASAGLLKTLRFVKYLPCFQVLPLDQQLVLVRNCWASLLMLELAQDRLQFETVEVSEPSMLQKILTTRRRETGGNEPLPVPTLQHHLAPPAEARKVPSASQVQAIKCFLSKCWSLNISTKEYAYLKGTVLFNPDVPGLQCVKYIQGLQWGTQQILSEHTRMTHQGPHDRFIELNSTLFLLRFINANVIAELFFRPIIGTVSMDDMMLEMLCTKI
* hit, by the source's call; nt = not tested or not shown.

SMILES	SMARCA2 activ	ssDAF12 agonist	hcDAF-12 act	DAX1 inh-1	hgDAF12 agonist	DAX1 inh-2
CCOC(=O)c1c(NC(=O)COC)sc(C)c1C	-4.1	-1.3	-1.8	-0.4	-1.6	-0.1
COc1ccccc1C(=O)NNC(=O)CCCN1C(=O)/C(=C/c2cccs2)SC1=S	-3.0	-2.0	-1.2	-0.2	3.1	-0.5
CS(=O)(=O)N1CCC(C(=O)N2CCN(c3ccc(F)cc3)CC2)CC1	-2.3	-1.4	-1.3	0.1	-0.7	0.3
COc1ccc(OCc2cc(C(=O)N(C)C3CCOCC3)no2)c2ccccc12	0.0	1.0*	4.5	0.0	4.2	1.9
O=C(Nc1ccccc1C(=O)NC1CCCC1)NC1CCCC1	-4.3	-1.5	-1.5	0.1	1.1	5.8*
O=C(CCc1ccccc1)Nc1ccccc1F	-2.2	-0.3	2.0	3.7*	11.7*	2.2
Cc1c(Cl)cccc1N=c1c([N+](=O)[O-])nn(-c2ccccc2)n1O	-3.1	0.3	5.6*	-0.4	1.7	-0.2
CCN(CC)C(=O)C1CCC(CNS(=O)(=O)c2cccc3nsnc23)CC1 (centres undefined)	0.1	-1.6	-1.6	0.0	6.2	-0.4
Cc1ccc(S(=O)(=O)N2CCC(=O)N(C(COCc3ccc(Cl)cc3Cl)Cc3ccccc3)CC2)cc1 (centres undefined)	0.5	-1.6	-0.8	-0.6	2.6	5.3*
O=C(CSCc1ccccc1)Nc1ccc2c(c1)OCO2	-0.8	0.3	2.5	3.8*	8.0	2.1
O=c1c(-c2cccc([N+](=O)[O-])c2)[n+]([O-])c2ccccc2n1O	-2.9	-0.7	0.6	-0.4	2.2	6.5*
Cc1ccc(C)c(NC(=O)CSc2nccn2Cc2ccco2)c1	3.7	-1.0	2.8	-0.7	4.5	1.3
O=C(OCC#CCSc1nnc(-c2cccc3ccccc23)o1)c1ccc(F)nc1	nt	-0.8	-2.6	nt	1.3	nt
CCCN1CCN(CCCNC(=O)c2ccc3c(=O)n(CCc4ccccc4)c(=O)[nH]c3c2)CC1	-0.9	-0.8	-1.7	0.4	-0.6	0.3
Cn1nc(-c2ccccc2)cc1NS(=O)(=O)c1ccc(C#N)cc1	-4.1	-1.2	-0.4	-0.3	0.3	4.3*
Cc1nn(Cc2ccccc2)c(C)c1NC(=O)CSc1nc(-c2ccccc2)nc2c1cnn2-c1ccccc1	-1.6	-1.1	-1.6	-0.5	0.5	0.5
O=C(Nc1nc(-c2ccc3c(c2)OCO3)cs1)C1CC1	3.8	0.6	2.6	3.0	11.1*	2.5
CC(C)[C@H](NC(=O)N1CC(=O)Nc2ccccc21)C(=O)N[C@H](Cc1c[nH]c2ccccc12)C(=O)O	-1.9	1.6*	3.3	1.4	1.1	4.0
CC(=O)c1csc(COc2ccc(Cl)cc2)n1	5.9	-0.2	3.0	2.4	7.8	9.3*
CCC(=NCCc1ccc(OC)c(OC)c1)c1ccccc1O	-1.6	-0.4	-0.5	-0.9	1.6	6.1*
CCN(CC)CCNc1ncnc2c1sc1nc(N3CCOCC3)c3c(c12)CC(C)(C)SC3	6.7	1.1*	-2.1	0.4	-1.1	-0.5
CC(C)(C)n1cnc2cc(NC(=O)c3ccccc3)ccc21	4.6	0.5	3.2	2.0	11.3*	5.5*
CC(OC(=O)CC1Sc2ccccc2NC1=O)C(=O)N(C)Cc1ccccc1 (centres undefined)	4.3	1.0*	1.6	1.0	2.6	1.7
O=C(Nc1c(F)cc(F)cc1Br)c1cc(S(=O)(=O)N2CCN(c3ccccn3)CC2)ccc1F	-4.2	-2.1	-2.7	-2.1	-1.4	4.7*
COc1cc(NC(=O)c2csc3c2CCCC3)ncn1	4.3	-0.2	0.5	2.5	12.1*	3.5
SMILES	SMARCA2 activ	ssDAF12 agonist	hcDAF-12 act	DAX1 inh-1	hgDAF12 agonist	DAX1 inh-2
O=c1n(Cc2ccccc2Cl)nc2n1-c1ccccc1SC2	2.8	-1.6	-0.5	1.1	8.3	4.9*
Cn1nnc(NC(=O)CSc2nnnn2-c2ccc(F)cc2)n1	0.7	-1.2	-0.8	0.0	0.5	0.1
Cc1nn(C)c(C)c1S(=O)(=O)NC1CCCC1	0.2	-0.8	-0.7	-0.7	1.2	0.7
S=C(Nc1ccc(Cl)c(Cl)c1)N1CCCC1	-3.1	-0.6	-2.5	-0.1	-4.0	-0.1
CCCCn1c(N)c(N(CC(C)C)C(=O)c2cc(C)nc3ccccc23)c(=O)[nH]c1=O	-1.6	-0.8	-1.1	-0.8	1.1	-1.2
N#Cc1ccccc1OCC(=O)Nc1ccc2c(c1)OCCCO2	5.8	-0.8	-0.7	0.6	7.5	-0.3
CCN(CC)C(=O)c1cccc(NC(=O)CCc2nc3sc4c(c3c(=O)[nH]2)CCCC4)c1	-2.5	-0.7	-2.3	-4.5	-0.9	-2.6
Cc1cc(NC(=O)C(C)SCC(=O)Nc2cc(C(F)(F)F)ccc2N2CCCCC2)no1 (centres undefined)	-0.4	-0.9	-0.3	0.7	2.2	-1.7
O=C(Nc1ccc2nsnc2c1)NC1CCCCC1	4.6	-0.4	2.6	1.7	11.9*	2.7
O=C(N/N=C/c1cccnc1)c1ccc2ccccc2c1O	1.9	-0.8	1.6	1.6	0.4	0.6
COc1cccc(C2N(c3ccc(Cl)cc3)C(=O)C3CCCN32)c1 (centres undefined)	0.7	0.0	1.9	1.1	-0.7	6.4*
Cc1ccc(C(O)c2ncc(-c3ccc(F)cc3)[nH]2)c(C)c1 (centres undefined)	-1.7	-0.7	-1.1	-0.5	-2.9	nt
COc1ccc(OC)c(NS(=O)(=O)c2cccs2)c1	-1.1	-1.0	0.1	0.5	-0.7	-0.4
O=C(Cn1cc(C(F)(F)F)ccc1=O)N/N=C/c1ccc(Cl)cc1	-2.3	-1.3	-0.3	0.0	-0.5	-1.0
O=C(Cn1c(=O)n(Cc2ccco2)c(=O)c2ccccc21)Nc1cccc(Cl)c1	-1.0	-1.1	1.5	0.0	11.2*	1.5
CCCSc1nc2c(cnn2-c2ccccc2)c(=O)n1N	3.6	-1.0	5.8*	1.3	13.1*	0.6
O=C(c1ccccc1)N1CCc2ccccc21	-0.1	-1.1	0.2	-0.4	0.8	-0.6
CSc1ccc(S(=O)(=O)Nc2ccc(S(=O)(=O)Nc3ccc(C)cc3)cc2)cc1	-3.7	-1.6	-0.6	-0.5	2.9	0.8
Cc1ccc(S(=O)(=O)N2CCCCC2)cc1NC(=O)COC(=O)Cc1c(F)cccc1Cl	-1.4	-1.8	6.1*	-0.1	-0.8	-1.5
CC(C)n1c(NCc2nc3ccccc3n2C)nc2ccccc21	-3.0	-0.3	0.2	-0.1	0.6	0.8
O=C1N=c2ccccc2=C1c1sc(=S)n(NC(=O)c2ccccc2)c1O	-0.5	1.0*	3.3	0.7	2.1	0.4
COC(=O)c1c(-c2ccc(F)cc2)csc1NC(=O)C1CCCO1 (centres undefined)	2.3	-1.7	-1.1	2.8	12.1*	-1.2
C/C(=N\NC(=O)c1ccccc1)c1ccc2c(c1)OCO2	4.8	-0.9	3.2	3.2	3.7	5.2*
C=CCc1ccccc1OCCSc1nc2ccc([N+](=O)[O-])cc2s1	-4.8	2.0*	2.0	0.7	0.1	0.1
